Test results as given in PubChem BioAssay.
Values without a mark were called inactive. The source made the active and inactive calls.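 The calls were made as follows: active = inhibition above the hit cutoff set in the earlier primary screen (cut at about 27% in these data); inactive = the rest.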

What follows are compounds tested against Protein phosphatase methylesterase 1 (Homo sapiens) (UniProt Q9Y570) (assay: PME-1 inhibitor activity retest, confirmation, biochemical, fluorescence polarization, FP-Rh probe, triplicate (AID 2171;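 also: 0% = enzyme with DMSO and 100% = wells lacking PME-1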)). Conditions: recombinant PME-1, FP-Rh probe fluorescence polarization; at 5.9 µM; stronger effect = higher value.
Sequence of Protein phosphatase methylesterase 1 (Homo sapiens) (Q9Y570 whole entry, looked up): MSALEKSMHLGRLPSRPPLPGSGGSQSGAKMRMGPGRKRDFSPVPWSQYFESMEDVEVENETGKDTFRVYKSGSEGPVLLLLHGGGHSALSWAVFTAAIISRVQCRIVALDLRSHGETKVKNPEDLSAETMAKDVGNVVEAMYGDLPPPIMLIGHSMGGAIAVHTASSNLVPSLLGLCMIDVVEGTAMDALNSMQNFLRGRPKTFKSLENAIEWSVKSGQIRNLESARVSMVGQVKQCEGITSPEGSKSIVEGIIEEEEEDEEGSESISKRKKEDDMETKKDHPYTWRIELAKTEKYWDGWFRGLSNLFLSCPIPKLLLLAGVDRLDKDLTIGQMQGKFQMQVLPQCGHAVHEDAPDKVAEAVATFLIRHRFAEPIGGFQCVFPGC
`Cc1ccc(NC(=O)COC(=O)c2cccc3c2C(=O)c2ccccc2C3=O)c(C)c1` was tested, and the inhibition was 91.2% (active). For `O=C1C=C(N2CCCCC2)c2ccccc2C1=O`, the inhibition was 43% (active). `CCOc1ccc(N=C/C=C/c2ccccc2)c(O)c1` showed an inhibition of 9.57%. In the case of `Oc1[nH]c2ccccc2c1N=Nc1ncnc2c1oc1ccccc12`, the inhibition is reported as 35% (active). For `COc1ccc(-c2cc(-c3ccc(Cl)cc3)n[nH]2)c(O)c1`, the inhibition was 16.9%. Work on `COc1ccc(-c2c/c(=N\c3nc(-c4ccccc4)c(C)s3)c3ccccc3o2)cc1O` yielded an inhibition of 20.8%. Work on `CCN(CC)C(=O)C1c2ccccc2Oc2ccccc21` yielded an inhibition of 7.22%. `CCOC(=O)c1c(C)[nH]c(C)c1S(=O)(=O)N(C)CC(=O)Nc1cc(C)ccc1OC` gave an inhibition of 24.4%. Work on `COc1ccc2oc(C(=O)OCC(=O)N3CCN(S(=O)(=O)c4ccc(C)cc4)CC3)c(C)c2c1` yielded an inhibition of 17.9%. `Cc1cc(N/N=C/c2ccc(O)cc2O)nc(-c2ccccc2O)n1` was tested, and the inhibition was 39.8% (active). With `CN=c1scc(-c2cccs2)n1/N=C/c1ccc(O)c(O)c1O` the inhibition was 50.1% (active). `Cc1ccc2[nH]c(O)c(N=NC(=O)c3ccc(NS(=O)(=O)c4cccs4)cc3)c2c1` was tested, and the inhibition was 45.9% (active). In the case of `N#C/C(=C/c1ccc(N2CCCC2)c([N+](=O)[O-])c1)c1nc2ccccc2[nH]1`, the inhibition is reported as 30.9% (active). For `COc1ccc(OC)c(-c2c3cc(O)c(=O)cc-3oc3cc(O)c(O)cc23)c1`, the inhibition was 169% (active). `O=C1C2=C(Nc3ccccc3SC2c2ccco2)c2ccccc21` (stereo not given) showed an inhibition of 5.92%. In the case of `Cc1c2cc(O)c(=O)cc-2oc2cc(O)c(O)cc12`, the inhibition is reported as 143% (active). `C/C(=N/Nc1ccnc2cc(Cl)ccc12)c1ccc(O)cc1` showed an inhibition of 10.9%. For `CCCCN(CCCC)CCNC(=O)c1cn(C)c2ccc(S(=O)(=O)N(C)C3CCCCC3)cc2c1=O`, the inhibition was 58.5% (active). With `COc1cccc(NC(=O)Nc2nnc(N3CCCCC3C)s2)c1` (stereo not given) the inhibition was 50.6% (active). Compound `Cc1cc(N/N=C/c2c(O)ccc3ccccc23)nc(-c2ccccc2O)n1` has an inhibition of 23.6%. In the case of `N#Cc1c(N)nc2c3c(sc(=N)c2c1N)NC(=O)CC3c1c(F)cccc1Cl` (stereo not given), the inhibition is reported as 38.2% (active). For `CC1=NN(c2ccc(C)c(C)c2)C(=O)C1C(c1cccc(O)c1)C1C(=O)N(c2ccc(C)c(C)c2)N=C1C` (stereo not given), the inhibition was 15.3%. For `CCN1C(=O)/C(=C2/Sc3ccccc3N2CC)S/C1=N\c1ncn[nH]1`, the inhibition was 42.6% (active). `Cc1cc(SCC(=O)N/N=C/c2ccc(O)c(O)c2O)c(C)cc1Br` was tested, and the inhibition was -9.75%. For `CCN(CC)S(=O)(=O)c1ccc(C)c(NC(=O)COC(=O)c2ccc(C)c(S(=O)(=O)N3CCOCC3)c2)c1`, the inhibition was 49.7% (active). Compound `O=C1NN(c2ccc(Cl)c(Cl)c2)C(=O)/C1=C/c1cccc(OC(=O)c2cccs2)c1` has an inhibition of 8.75%. With `Cc1ccsc1/C=N/n1c(-c2cc(-c3ccccc3)n[nH]2)n[nH]c1=S` the inhibition was 22%. `O=C(CN1CCN(S(=O)(=O)c2ccc(Br)cc2)CC1)N/N=C/c1cc([N+](=O)[O-])ccc1Cl` was tested, and the inhibition was 21%. `Cn1c(=O)cc2c3c(c(N4CCCCC4)ccc31)C(=O)c1ccccc1-2` gave an inhibition of 24.1%. `Cc1ccc(NS(=O)(=O)c2ccc3c(c2)C(=O)c2ccccc2C3=O)c(C)c1` was tested, and the inhibition was 24.5%. In the case of `CNS(=O)(=O)c1cc(C(=O)OCC(=O)NC2CCCc3ccccc32)ccc1Cl` (stereo not given), the inhibition is reported as 24.4%. For `CCNc1c2c3c(cccc3n(C)c1=O)C(=O)c1ccccc1-2`, the inhibition was 80.2% (active). Compound `CCCCN(CC)CCCNC(=O)c1cn(C)c2ccc(S(=O)(=O)N(C)C3CCCCC3)cc2c1=O` has an inhibition of 14.5%. With `Nc1[nH]n(-c2ccccc2)c(=O)c1N=Nc1ccc2c(c1)OCO2` the inhibition was 39.8% (active). For `CCC(=O)Oc1ccc(C/C(=N\O)c2ccc(O)cc2O)o1`, the inhibition was 43% (active). Work on `COc1ccc2ccc3c(c2c1)N=C[C@]1(O3)N(C)c2ccccc2C1(C)C` yielded an inhibition of 5.96%. For `Oc1ccc(Nc2nc3ccccc3nc2Nc2ccc(O)cc2)cc1`, the inhibition was -0.74%. With `Oc1ccc(N=Cc2ccc(OCc3ccccc3)cc2)cc1` the inhibition was 6.36%. In the case of `CCCCNc1c2c3c(cccc3n(C)c1=O)C(=O)c1ccccc1-2`, the inhibition is reported as 71.1% (active). In the case of `Cc1cc(C(=O)CC#N)c(C)n1-c1ccc(OC(F)F)cc1`, the inhibition is reported as 45.9% (active).
